The source of these data is a collection of fitness landscapes (doi:10.1016/j.celrep.2020.107928).

Sequences and labels used below:
B1: Caulobacter ParB omega fusion; a variant is named by its letters at X, in order, B8GW30 (parent)
chain: MESVVVGEPGMSEGRRGLGRGLSALLGEVDAAPAQAPGEQLGGSREAPIEILQRNPDQPRRTFREEDLEDLSNSIREKGVLQPILVRPSPDTAGEYQIVAGERAWRAAQRAGLKTVPIMVRELDDLAVLEIGIIENVQRADLNVLEEALSYKVLMEKFERTQENIAQTIGKSXSHVANXMRLLXLPDEVQSYLVSGELTAXHARAIAAAADPVALAKQIIEGGLSVRETEALARKAPNLSAGKSKGGRPPRVKDTDTQALESDLSSVLGLDVSIDHRGSTGTLTITYATLEQLDDLCNRLTRGI

Over roughly 81,000 sequences, “one-hybrid fitness for binding parS DNA” has its median near -0.17; the highest 2% begin near 0.51. Only a selection was taken, and the highest values are over-represented in it overall. A value given as a limit tells only on which side of the number the result lay.

The assay covers variants of B1. In words: one-hybrid fitness for binding parS DNA (scaled: cognate 1, non-cognate 0); higher = stronger binding. Conditions: with parS DNA site. Put shortly:
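In E. coli USO, a HIS3 reporter with its site placed 19 bp from the promoter was used to select Caulobacter ParB variants randomised at four specificity codons. Growth lasted 48 hours at 37°C on histidine-free M9 containing 0.1 mM IPTG and 5 mM 3-AT. Fitness was taken as the log change in variant-to-wild-type read ratio from Illumina sequencing of pre- and post-selection plasmids, rescaled between the non-cognate and cognate sites.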
For the variant RYKY, the “one-hybrid fitness for binding parS DNA” value is 0.514. For TITP the value was at most 0.2; for LFYR, at most 0.2.

As for HYYD, the “one-hybrid fitness for binding parS DNA” value is at most 0.2. The same measure for DGDR: at most 0.2; for RIDG: 0.831. For RINE the value was at most 0.2. On to RIDN, for which the “one-hybrid fitness for binding parS DNA” value came to 0.388.

For the variant RIDP, the “one-hybrid fitness for binding parS DNA” value was at most 0.2. For RING the value was 1.03; for RINR, at most 0.2.

Consider QLMK, for which the “one-hybrid fitness for binding parS DNA” value was at most 0.2. The same measure for SRNE: at most 0.2; for GGVR: at most 0.2; for RPWS: at most 0.2. The same measure for RSWD: at most 0.2; for RCWN: 0.401; for RMWS: 1.05. The same measure for RMWP: at most 0.2; for RCWS: 1.09.

Turning to RSWS, the “one-hybrid fitness for binding parS DNA” value came to 0.989. The same measure for RSWP: at most 0.2; for RMWD: at most 0.2; for PQAF: at most 0.2.

In the case of RMKV, the “one-hybrid fitness for binding parS DNA” value is at most 0.2. For CHNG, the “one-hybrid fitness for binding parS DNA” value is at most 0.2.

On to TAAQ, for which the “one-hybrid fitness for binding parS DNA” value is at most 0.2. For SDSD the value was at most 0.2; for GVLC, at most 0.2; for RKKA, 0.846. For RKVA the value was 0.527; for TGNL, at most 0.2.

As for DKAR, the “one-hybrid fitness for binding parS DNA” value was at most 0.2. The same measure for AWNT: at most 0.2; for KHTD: at most 0.2.

With YNPS, the “one-hybrid fitness for binding parS DNA” value is at most 0.2. For QHAY the value was at most 0.2; for RQLF, 0.241; for RTFK, at most 0.2. The same measure for RTFG: 1.01; for RTAM: 0.311; for RTAH: 0.21.

In the case of RTAG, the “one-hybrid fitness for binding parS DNA” value came out at 1. The same measure for RTFY: 0.479; for TEAR: at most 0.2; for CSDF: at most 0.2. For the variant IWPL, the “one-hybrid fitness for binding parS DNA” value was at most 0.2. For CTLY the value was at most 0.2; for PPSK, at most 0.2. On to YQCG, for which the “one-hybrid fitness for binding parS DNA” value was at most 0.2. For DLVA the value was at most 0.2; for ALKA, at most 0.2.

As to RLVA, the “one-hybrid fitness for binding parS DNA” value came out at 0.567. Consider CLKA, for which the “one-hybrid fitness for binding parS DNA” value is at most 0.2. Take RLKA: the “one-hybrid fitness for binding parS DNA” value stood at 0.796. Take NLVA: the “one-hybrid fitness for binding parS DNA” value was at most 0.2. The same measure for LHAG: at most 0.2; for QGGK: at most 0.2; for TMSY: at most 0.2. For QLMM the value was at most 0.2; for SQKG, at most 0.2.

RSVC: the “one-hybrid fitness for binding parS DNA” value was 0.775. For RSVD the value was at most 0.2; for RSVH, at most 0.2; for RPVC, at most 0.2. The same measure for REVC: at most 0.2; for RCVC: 0.965. The same measure for AWDA: at most 0.2; for HGSI: at most 0.2; for DKKR: at most 0.2. As to SPNA, the “one-hybrid fitness for binding parS DNA” value is at most 0.2.

Regarding LWAR, the “one-hybrid fitness for binding parS DNA” value is at most 0.2. For VAPG the value was at most 0.2; for RNAG, 0.853. The same measure for RNAR: at most 0.2. The same measure for RNFG: 0.662. As to RNFR, the “one-hybrid fitness for binding parS DNA” value is at most 0.2. The same measure for RNAY: 0.359; for RNFY: at most 0.2.
